Data published in PubChem BioAssay (NCATS).
Inconclusive results are not listed. A call without a number means that no potency is given here. Unmarked numbers belong to inactive results. Active and inactive are the calls of the source. The call rests on the fitted dose curve; in most records, active means well fitted inhibition curve with a large enough effect; inconclusive means small, poorly fitted or top-dose-only effect; inactive means flat fitted curve, though single readings scatter.

Legend:
Assay in all cases: qHTS profiling for inhibitors of Plasmodium falciparum proliferation (AID 504749); further: nearly all actives have a fitted effect of over 60% in size
Settings in all cases: P. falciparum in erythrocytes, SYBR Green DNA, 72 h; series mostly up to 28.7 µM
[1] = system: CP256
Outline: (§1)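 P. falciparum-infected erythrocytes (0.3% parasitemia, 2.5% hematocrit final) were exposed to compounds for 72 h at 37 C in 5% CO2, then lysed with SYBR Green buffer overnight at room temperature; parasite DNA fluorescence was normalized to artemisinin and DMSO controls.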

[2] = system: CP260
Outline: as §1

[3] = system: CP262
Outline: as §1

[4] = system: CP265
Outline: as §1

[5] = system: CP268
Outline: as §1

[6] = system: CP269
Outline: as §1

[7] = system: CP286
Outline: as §1

[8] = system: CP291
Outline: as §1

[9] = system: CP297
Outline: as §1

[10] = system: CP305
Outline: as §1

[11] = system: CP315
Outline: as §1

[12] = system: CP325
Outline: as §1

[13] = system: CP329
Outline: as §1

[14] = system: CP335
Outline: as §1

[15] = system: DFO2036
Outline: as §1

[16] = system: DIV14
Outline: as §1

[17] = system: DIV17
Outline: as §1

[18] = system: DIV30
Outline: as §1

[19] = system: Dd2
Outline: as §1

[20] = system: ECU
Outline: as §1

[21] = system: FAB9
Outline: as §1

[22] = system: GB4
Outline: as §1

[23] = system: HB3
Outline: as §1

[24] = system: ICS
Outline: as §1

[25] = system: JCK
Outline: as §1

[26] = system: N140
Outline: as §1

[27] = system: P94_40
Outline: as §1

[28] = system: PAD
Outline: as §1

[29] = system: PC15
Outline: as §1

[30] = system: PC26
Outline: as §1

[31] = system: PC49
Outline: as §1

[32] = system: SC27B
Outline: as §1

[33] = system: TAB109
Outline: as §1

[34] = system: TAB113
Outline: as §1

[35] = system: TAB165
Outline: as §1

[36] = system: W2
Outline: as §1
Potency means the concentration at half of the fitted maximal effect.

CCOC(=O)c1cncn1[C@@H](C)c1ccccc1
Potency [1]: inactive | Potency [2]: inactive | Potency [3]: inactive | Potency [4]: inactive | Potency [5]: inactive | Potency [6]: inactive | Potency [7]: inactive | Potency [8]: inactive | Potency [9]: inactive | Potency [10]: inactive | Potency [11]: inactive | Potency [12]: inactive | Potency [13]: inactive | Potency [14]: inactive | Potency [15]: inactive | Potency [16]: inactive | Potency [17]: inactive | Potency [18]: inactive | Potency [19]: inactive | Potency [20]: inactive | Potency [21]: inactive | Potency [22]: inactive | Potency [23]: inactive | Potency [24]: inactive | Potency [25]: inactive | Potency [26]: inactive | Potency [27]: inactive | Potency [28]: inactive | Potency [29]: inactive | Potency [30]: inactive | Potency [31]: inactive | Potency [32]: inactive | Potency [33]: inactive | Potency [34]: inactive | Potency [35]: inactive | Potency [36]: 1.81 µM (active)
